Records with an inconclusive call do not appear. Activity calls are given as the source filed them. Rule for the calls, unless noted: active = hit-call score of the fitted dose curve at least 0.9, where 1 is the maximum; inactive = score below 0.9.
How the values were obtained:
[1] = ATG_NFI_CIS: Attagene CIS-FACTORIAL HepG2 Assay for human Nuclear Factor I (NFI) (AID 2282989); details: HepG2 cis-regulatory reporter, NFI response element transcription; actives raise or lower the signal
Procedure, shortened: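 Endogenous TF activity in HepG2 cells transiently transfected with cis-element-driven multiplexed reporter units, read 24 h after dosing. Reporter mRNA quantified by RT-PCR, 6-FAM labelling, HpaI digestion and capillary electrophoresis; bidirectional fit versus DMSO.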

[2] = target: Myc proto-oncogene protein (Homo sapiens) (UniProt P01106); test: ATG_Myc_CIS: Attagene CIS-FACTORIAL HepG2 Assay for human Myelocytomatosis (Myc) Proto-Oncogene Transcription Factor (AID 2282990); details: HepG2, Attagene cis-reporter transcription factor activity; actives raise or lower the signal
Procedure, shortened: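 After 24 h chemical treatment of HepG2 cells carrying multiplexed cis-regulated reporter constructs, reporter transcripts quantified by RT-PCR and capillary electrophoresis of fluorescent fragments. Gain or loss fitted against DMSO baseline.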

[3] = ATG_NF_kB_CIS: Attagene CIS-FACTORIAL HepG2 Assay for human Nuclear Factor Kappa B (NF-kB) (AID 2282991); details: HepG2 Attagene cis-factorial NF-kB reporter mRNA; actives raise or lower the signal
Procedure, shortened: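 HepG2 cells transfected with cis-promoter-driven reporter units, so endogenous transcription factor activity is measured. Reporter mRNA quantified 24 h after dosing by RT-PCR and capillary electrophoresis, with bidirectional fitting against DMSO.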

[4] = ATG_NRF2_ARE_CIS: Attagene CIS-FACTORIAL HepG2 Assay for human Nuclear Factor Erythroid 2 Related Factor 2 (NFR2) response to Antioxidant Response Elements (ARE) (AID 2282992); details: HepG2 Attagene ARE/NRF2 reporter, transcription factor activity; actives raise or lower the signal;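 for AC50: reporter mRNA level measured by RT-PCR and capillary electrophoresis fluorescence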
Procedure, shortened: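 Fluorescence intensity of reporter-specific cDNA fragments, separated by capillary electrophoresis, reflects mRNA induction in transfected HepG2 cells at 24 h. Activity is fitted bidirectionally, DMSO serving as baseline.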

[5] = ATG_Oct_MLP_CIS: Attagene CIS-FACTORIAL HepG2 Assay for human Octamer-Binding Transcription Factor (Oct) (AID 2282993); details: HepG2 Attagene cis-factorial Oct reporter, mRNA; actives raise or lower the signal
Procedure, shortened: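 HepG2 cells transiently transfected with cis-element-driven reporter transcription units (endogenous TF activity); 24 h compound exposure. Reporter mRNA quantified by RT-PCR, 6-FAM labelling, HpaI digestion and capillary electrophoresis; bidirectional fit versus DMSO baseline.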

[6] = target: Cellular tumor antigen p53 (Homo sapiens) (UniProt P04637); test: ATG_p53_CIS: Attagene CIS-FACTORIAL HepG2 Assay for human p53 Transcription Factor (AID 2282994); details: HepG2 p53 cis-element reporter, Attagene mRNA; actives raise or lower the signal
Procedure, shortened: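 Transiently transfected HepG2 (multiple cis reporter transcription units); exposure 24 h; reporter RNA via RT-PCR, 6-FAM extension, 2 h HpaI digest at 37 C, CE detection; DMSO baseline.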

[7] = BSK_3C_TissueFactor: BioMAP Diversity Plus: 3C Assay for Tissue Factor Biomarker Activity (AID 2282997); details: BioMAP 3C HUVEC, tissue factor biomarker readout; actives raise or lower the signal
Procedure, shortened: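 In this endothelial system, HUVEC are treated for 24 h and Tissue Factor is assessed by ELISA, normalised to DMSO.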

[8] = BSK_3C_VCAM1: BioMAP Diversity Plus: 3C Assay for Vascular cell adhesion molecule 1 (VCAM1) Biomarker Activity (AID 2282999); details: BioMAP 3C HUVEC, VCAM1 ELISA, cytokine-stimulated; actives raise or lower the signal
Procedure, shortened: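 Activity fitted in both directions relative to DMSO, with ELISA measurement of the surface marker on primary HUVEC (3C) at 24 h post-treatment; parallel SRB staining (0.1% SRB, TCA-fixed, 560 nm) flagged overt cytotoxicity.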

[9] = BSK_4H_Eotaxin3: BioMAP Diversity Plus: 4H Assay for Eotaxin 3 Biomarker Activity (AID 2283000); details: primary human endothelial cells (HUVEC); actives raise or lower the signal
Procedure, shortened: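 ELISA quantitation of CCL26 (Eotaxin-3) protein from chemically dosed human vascular endothelial cells at 24 h; increases and decreases both scored relative to DMSO-treated baseline.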

[10] = read-out: Intercellular Adhesion Molecule 1 (ICAM1), ICAM1 (gene 3383); test: BSK_3C_ICAM1: BioMAP Diversity Plus: 3C Assay for Intercellular Adhesion Molecule 1 (ICAM1) Biomarker Activity (AID 2283003); details: primary human endothelial cells (HUVEC); actives raise or lower the signal
Procedure, shortened: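 ELISA read-out of ICAM-1; HUVEC (primary human), 3C system, 24 h post-dosing; bidirectional fit vs DMSO baseline.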

[11] = BSK_3C_Proliferation: Cell Proliferation Assessment in the BioMAP Diversity Plus: 3C Assay (AID 2283006); details: primary human endothelial cells (HUVEC);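 for AC50: potency may reflect either rise or fall in cell number versus DMSO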
Procedure, shortened: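 HUVEC, sub-confluent; 48 h chemical exposure; 10% TCA fix, 0.1% SRB stain, A560 total protein. Gain or loss of signal fitted both directions vs DMSO control.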

[12] = target: Peroxisome proliferator-activated receptor gamma (Homo sapiens) (UniProt P37231); test: ATG_PPARg_TRANS: Attagene TRANS-FACTORIAL HepG2 Assay for human Peroxisome Proliferator-activated Receptor-gamma (PPARg) (AID 2283007; active = hit-call score of the fitted dose curve at least 0.9, where 1 is the maximum)
Procedure, shortened: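 HepG2 cells are transiently transfected with GAL4-UAS reporter units driven by chimeric NR-Gal4 fusions and dosed for 24 h. Reporter mRNA is quantified by RT-PCR, 6-FAM labelling, HpaI digestion and capillary electrophoresis. Induction is scored against DMSO.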

[13] = target: Nuclear receptor subfamily 1 group I member 2 (Homo sapiens) (UniProt O75469); test: ATG_PXR_TRANS: Attagene TRANS-FACTORIAL HepG2 Assay for human Pregnane X Receptor (PXR) (AID 2283008; active = hit-call score of the fitted dose curve at least 0.9, where 1 is the maximum)
Procedure, shortened: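 Transient HepG2 transfectants carrying multiplexed reporter transcription units; PXR activity read through a Gal4 chimera. 24 h exposure. RT-PCR/CE fluorescence; upward curve fit referenced to DMSO.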

[14] = target: human Peroxisome Proliferator-activated Receptor alpha (PPARa), PPARA (gene 5465) (UniProt Q07869); test: ATG_PPARa_TRANS: Attagene TRANS-FACTORIAL HepG2 Assay for human Peroxisome Proliferator-activated Receptor alpha (PPARa) (AID 2283001; active = hit-call score of the fitted dose curve at least 0.9, where 1 is the maximum;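 for AC50: potency for gain of reporter signal over DMSO so agonist or activator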)
Procedure, shortened: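 Transfected HepG2 cells treated with test chemical for 24 h. RNA isolated, reverse-transcribed with oligo(dT), PCR-amplified, FAM-labelled and HpaI-digested. Fragments sized by capillary electrophoresis; gain-of-signal fit relative to DMSO.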

[15] = target: human Peroxisome Proliferator-activated Receptor delta (PPARd), PPARD (gene 5467) (UniProt Q03181); test: ATG_PPARd_TRANS: Attagene TRANS-FACTORIAL HepG2 Assay for human Peroxisome Proliferator-activated Receptor delta (PPARd) (AID 2283002; active = hit-call score of the fitted dose curve at least 0.9, where 1 is the maximum)
Procedure, shortened: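 Read-out is induced reporter mRNA, quantified by RT-PCR with fluorescent labelling and capillary electrophoresis after 24 h dosing. Cells are HepG2 transiently carrying multiple GAL4-UAS reporter units driven by exogenous NR-GAL4 chimeras; DMSO serves as baseline.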

[16] = target: human Retinoic Acid Receptor beta (RARb), RARB (gene 5915) (UniProt P10826); test: ATG_RARb_TRANS: Attagene TRANS-FACTORIAL HepG2 Assay for human Retinoic Acid Receptor beta (AID 2283004; active = hit-call score of the fitted dose curve at least 0.9, where 1 is the maximum)
Procedure, shortened: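 Fluorescent capillary-electrophoresis detection of GAL4-UAS reporter mRNA defines the endpoint, with induction over DMSO-treated wells scored as activity. Transiently transfected human hepatoma HepG2 cells expressing exogenous NR–Gal4 proteins are exposed to test chemicals for 24 h.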

[17] = target: human RAR-related Orphan Receptor beta (RORb), RORB (gene 6096) (UniProt Q92753); test: ATG_RORb_TRANS: Attagene TRANS-FACTORIAL HepG2 Assay for human RAR-related Orphan Receptor beta (RORb) (AID 2283010; active = hit-call score of the fitted dose curve at least 0.9, where 1 is the maximum)
Procedure, shortened: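 HepG2, transient MRTU transfection (GAL4-UAS reporters, exogenous NR-Gal4 chimeras); 24 h compound exposure; total RNA → RT-PCR → 6-FAM primer extension → HpaI digest → CE fluorescence. Positive direction vs DMSO baseline.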

[18] = target: Retinoic acid receptor alpha (Homo sapiens) (UniProt P10276); test: ATG_RARa_TRANS: Attagene TRANS-FACTORIAL HepG2 Assay for human Retinoic Acid Receptor alpha (RARa) (AID 2283005; active = hit-call score of the fitted dose curve at least 0.9, where 1 is the maximum)
Procedure, shortened: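 Reporter transcripts, measured by RT-PCR with fluorescent labeling and capillary electrophoresis after 24 h dosing, reflect activity of an exogenous human RARa–GAL4 fusion in transiently transfected HepG2. Fitted for increase relative to DMSO.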

[19] = target: human Retinoic Acid Receptor gamma (RARg), RARG (gene 5916) (UniProt P13631); test: ATG_RARg_TRANS: Attagene TRANS-FACTORIAL HepG2 Assay for human Retinoic Acid Receptor gamma (RARg) (AID 2283009; active = hit-call score of the fitted dose curve at least 0.9, where 1 is the maximum)
Procedure, shortened: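 Readout: reporter transcript levels via RT-PCR, 6-FAM primer-extension labelling, HpaI digestion and capillary electrophoresis. Cells: HepG2 carrying transfected RARg-GAL4 chimera plus UAS reporter set. Dosing 24 h; DMSO negative control.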

Measured: AC50

Sequence of Nuclear receptor subfamily 1 group I member 2 (Homo sapiens) (O75469 whole entry, looked up, the tested form may be a part): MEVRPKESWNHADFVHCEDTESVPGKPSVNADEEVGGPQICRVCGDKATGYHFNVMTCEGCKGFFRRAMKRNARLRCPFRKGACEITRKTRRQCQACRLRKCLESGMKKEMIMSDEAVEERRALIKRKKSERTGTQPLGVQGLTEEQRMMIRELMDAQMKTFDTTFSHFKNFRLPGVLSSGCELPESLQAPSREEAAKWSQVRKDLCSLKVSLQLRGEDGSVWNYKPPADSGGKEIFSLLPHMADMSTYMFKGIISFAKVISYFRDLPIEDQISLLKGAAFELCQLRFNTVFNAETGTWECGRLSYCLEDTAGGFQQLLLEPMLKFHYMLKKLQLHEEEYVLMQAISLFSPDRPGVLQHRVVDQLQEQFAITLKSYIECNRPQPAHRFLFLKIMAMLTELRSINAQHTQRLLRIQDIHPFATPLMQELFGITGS
Sequence of Retinoic acid receptor alpha (Homo sapiens) (P10276 whole entry, looked up, the tested form may be a part): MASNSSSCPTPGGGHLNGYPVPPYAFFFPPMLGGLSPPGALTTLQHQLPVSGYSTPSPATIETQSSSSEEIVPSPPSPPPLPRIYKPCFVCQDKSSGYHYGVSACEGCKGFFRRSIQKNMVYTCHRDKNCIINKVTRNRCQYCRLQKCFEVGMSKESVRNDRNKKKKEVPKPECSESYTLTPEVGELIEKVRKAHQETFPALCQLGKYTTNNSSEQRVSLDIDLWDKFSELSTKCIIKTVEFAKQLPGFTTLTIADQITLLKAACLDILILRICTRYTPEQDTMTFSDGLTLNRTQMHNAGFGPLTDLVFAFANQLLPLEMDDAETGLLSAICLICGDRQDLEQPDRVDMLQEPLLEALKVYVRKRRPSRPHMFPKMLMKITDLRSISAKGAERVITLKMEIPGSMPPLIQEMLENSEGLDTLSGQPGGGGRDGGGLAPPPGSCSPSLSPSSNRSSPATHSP
Sequence of human Peroxisome Proliferator-activated Receptor delta (PPARd), PPARD (gene 5467) (Q03181 whole entry, looked up, the tested form may be a part): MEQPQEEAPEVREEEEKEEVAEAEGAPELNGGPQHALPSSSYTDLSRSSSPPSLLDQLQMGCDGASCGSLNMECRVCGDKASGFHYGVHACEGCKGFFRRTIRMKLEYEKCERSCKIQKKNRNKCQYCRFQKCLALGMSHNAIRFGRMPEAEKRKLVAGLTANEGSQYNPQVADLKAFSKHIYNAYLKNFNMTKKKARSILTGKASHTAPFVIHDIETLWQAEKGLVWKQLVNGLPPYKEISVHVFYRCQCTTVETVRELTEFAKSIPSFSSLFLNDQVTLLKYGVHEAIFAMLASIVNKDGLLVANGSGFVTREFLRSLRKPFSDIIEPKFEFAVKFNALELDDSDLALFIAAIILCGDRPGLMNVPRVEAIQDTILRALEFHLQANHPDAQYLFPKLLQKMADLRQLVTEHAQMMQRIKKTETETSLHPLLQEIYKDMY
Sequence of Peroxisome proliferator-activated receptor gamma (Homo sapiens) (P37231 whole entry, looked up, the tested form may be a part): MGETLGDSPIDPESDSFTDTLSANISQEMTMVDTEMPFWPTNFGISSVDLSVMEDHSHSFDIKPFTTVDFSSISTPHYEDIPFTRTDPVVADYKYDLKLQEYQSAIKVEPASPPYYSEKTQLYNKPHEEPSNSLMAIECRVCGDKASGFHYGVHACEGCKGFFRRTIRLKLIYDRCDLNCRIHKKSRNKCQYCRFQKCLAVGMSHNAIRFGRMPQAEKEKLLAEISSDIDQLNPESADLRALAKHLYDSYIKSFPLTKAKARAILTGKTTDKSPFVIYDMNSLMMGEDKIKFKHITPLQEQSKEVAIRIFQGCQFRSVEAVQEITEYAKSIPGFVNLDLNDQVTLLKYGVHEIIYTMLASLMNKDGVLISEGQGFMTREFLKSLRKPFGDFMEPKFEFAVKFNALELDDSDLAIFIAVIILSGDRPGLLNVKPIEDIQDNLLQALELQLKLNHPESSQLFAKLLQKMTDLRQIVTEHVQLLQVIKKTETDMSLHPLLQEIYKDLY
Sequence of human RAR-related Orphan Receptor beta (RORb), RORB (gene 6096) (Q92753 whole entry, looked up, the tested form may be a part): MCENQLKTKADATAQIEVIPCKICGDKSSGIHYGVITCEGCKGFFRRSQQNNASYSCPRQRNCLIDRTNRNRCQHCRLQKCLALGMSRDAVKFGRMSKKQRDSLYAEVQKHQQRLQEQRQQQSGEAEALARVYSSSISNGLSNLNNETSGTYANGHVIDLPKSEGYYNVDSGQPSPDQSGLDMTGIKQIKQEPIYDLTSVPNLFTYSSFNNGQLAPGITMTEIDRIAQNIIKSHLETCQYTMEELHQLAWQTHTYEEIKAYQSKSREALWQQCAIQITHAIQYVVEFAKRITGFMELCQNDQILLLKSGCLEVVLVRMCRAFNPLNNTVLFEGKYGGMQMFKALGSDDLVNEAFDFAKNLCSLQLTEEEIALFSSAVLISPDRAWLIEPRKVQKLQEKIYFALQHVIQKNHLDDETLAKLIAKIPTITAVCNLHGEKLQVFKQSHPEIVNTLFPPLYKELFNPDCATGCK
Sequence of Cellular tumor antigen p53 (Homo sapiens) (P04637 whole entry, looked up): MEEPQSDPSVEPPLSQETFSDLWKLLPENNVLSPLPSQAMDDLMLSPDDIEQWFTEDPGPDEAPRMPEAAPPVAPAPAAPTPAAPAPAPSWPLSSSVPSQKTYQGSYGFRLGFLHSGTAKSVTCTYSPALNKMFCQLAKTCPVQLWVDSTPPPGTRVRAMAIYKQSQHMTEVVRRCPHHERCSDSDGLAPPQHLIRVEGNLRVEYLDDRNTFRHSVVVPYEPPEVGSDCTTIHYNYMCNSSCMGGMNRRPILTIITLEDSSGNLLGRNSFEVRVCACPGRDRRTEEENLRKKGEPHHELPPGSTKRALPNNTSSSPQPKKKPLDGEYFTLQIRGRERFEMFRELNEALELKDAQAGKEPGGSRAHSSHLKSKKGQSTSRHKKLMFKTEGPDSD
Sequence of human Retinoic Acid Receptor gamma (RARg), RARG (gene 5916) (P13631 whole entry, looked up, the tested form may be a part): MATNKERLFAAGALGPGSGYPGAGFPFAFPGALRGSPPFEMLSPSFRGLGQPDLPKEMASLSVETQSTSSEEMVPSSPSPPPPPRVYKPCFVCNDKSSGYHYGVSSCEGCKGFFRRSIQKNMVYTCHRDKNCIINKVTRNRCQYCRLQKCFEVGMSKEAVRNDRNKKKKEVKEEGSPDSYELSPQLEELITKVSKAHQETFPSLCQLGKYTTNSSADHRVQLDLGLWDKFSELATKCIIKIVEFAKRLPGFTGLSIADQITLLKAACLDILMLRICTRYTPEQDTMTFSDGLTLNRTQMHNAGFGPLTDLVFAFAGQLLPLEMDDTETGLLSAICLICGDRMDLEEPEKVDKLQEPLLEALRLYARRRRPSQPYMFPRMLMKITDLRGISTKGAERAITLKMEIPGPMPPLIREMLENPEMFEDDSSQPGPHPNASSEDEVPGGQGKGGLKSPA
Sequence of human Peroxisome Proliferator-activated Receptor alpha (PPARa), PPARA (gene 5465) (Q07869 whole entry, looked up, the tested form may be a part): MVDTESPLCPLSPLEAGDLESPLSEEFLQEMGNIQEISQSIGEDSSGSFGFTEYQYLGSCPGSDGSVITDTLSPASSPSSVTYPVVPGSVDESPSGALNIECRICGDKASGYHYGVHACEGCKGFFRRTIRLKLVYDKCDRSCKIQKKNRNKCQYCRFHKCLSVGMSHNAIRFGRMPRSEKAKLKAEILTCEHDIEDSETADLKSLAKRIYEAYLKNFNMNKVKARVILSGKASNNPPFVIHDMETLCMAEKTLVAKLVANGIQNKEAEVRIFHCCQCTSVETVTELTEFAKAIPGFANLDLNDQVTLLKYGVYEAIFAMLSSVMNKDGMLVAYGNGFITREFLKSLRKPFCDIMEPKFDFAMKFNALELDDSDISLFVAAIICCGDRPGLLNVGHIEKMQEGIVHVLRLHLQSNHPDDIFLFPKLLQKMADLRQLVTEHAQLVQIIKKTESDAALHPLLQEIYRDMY
Sequence of Myc proto-oncogene protein (Homo sapiens) (P01106 whole entry, looked up, the tested form may be a part): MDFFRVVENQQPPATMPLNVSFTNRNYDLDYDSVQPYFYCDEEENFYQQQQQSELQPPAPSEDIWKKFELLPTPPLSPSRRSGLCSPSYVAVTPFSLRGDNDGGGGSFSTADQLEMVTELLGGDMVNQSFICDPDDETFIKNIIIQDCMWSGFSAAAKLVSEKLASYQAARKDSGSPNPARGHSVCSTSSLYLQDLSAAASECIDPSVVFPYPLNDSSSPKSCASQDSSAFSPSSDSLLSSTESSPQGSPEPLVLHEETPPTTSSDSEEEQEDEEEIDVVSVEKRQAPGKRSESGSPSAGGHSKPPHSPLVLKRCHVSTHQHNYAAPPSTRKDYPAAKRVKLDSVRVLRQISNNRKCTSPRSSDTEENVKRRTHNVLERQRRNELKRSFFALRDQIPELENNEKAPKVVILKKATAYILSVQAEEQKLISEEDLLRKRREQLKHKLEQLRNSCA
Sequence of human Retinoic Acid Receptor beta (RARb), RARB (gene 5915) (P10826 whole entry, looked up, the tested form may be a part): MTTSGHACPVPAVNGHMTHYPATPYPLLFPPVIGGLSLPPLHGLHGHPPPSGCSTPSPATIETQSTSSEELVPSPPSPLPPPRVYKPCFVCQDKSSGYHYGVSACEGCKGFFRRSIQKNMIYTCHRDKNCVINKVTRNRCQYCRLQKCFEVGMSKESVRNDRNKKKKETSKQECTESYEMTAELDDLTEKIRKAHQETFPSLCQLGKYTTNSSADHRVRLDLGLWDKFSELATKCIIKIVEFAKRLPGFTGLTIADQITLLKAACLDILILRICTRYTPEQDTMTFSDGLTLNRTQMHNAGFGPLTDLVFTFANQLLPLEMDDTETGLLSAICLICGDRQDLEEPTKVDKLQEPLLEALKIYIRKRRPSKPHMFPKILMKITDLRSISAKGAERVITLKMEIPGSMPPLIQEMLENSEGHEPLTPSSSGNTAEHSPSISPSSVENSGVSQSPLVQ

C=C(C)C(=O)OCC(CC)(COC(=O)C(=C)C)COC(=O)C(=C)C
active: [4] 51.4 µM | [11] 13.9 µM | [12] 98.5 µM
not listed: [14] | [15] | [16] | [17] | [18] | [19]
inactive: all other assays above

CC(C)(C)CC(C)(C)c1ccc(OCCOCC[N+](C)(C)Cc2ccccc2)cc1
inactive: [1] | [2] | [3] | [5] | [15] | [16] | [12]
active: [4] 6.71 µM | [6] 8.35 µM | [7] 7.26 µM | [8] 7.65 µM | [9] 7.69 µM | [14] 14.4 µM | [10] 8.87 µM | [11] 7.08 µM

C=C(C)C(=O)OCCOCCOCCOC(=O)C(=C)C
not listed: [15] | [16] | [17] | [18] | [19]
inactive: all other assays above

COS(=O)(=O)O
inactive: [1] | [2] | [3] | [4] | [5] | [6] | [14] | [13]

C=C(C#N)C(=O)OCC
inactive: [1] | [2] | [4] | [5] | [14] | [12] | [13] | [17]
active: [3] 100 µM | [6] 80 µM

CCCCCCCCCCCCCCN(CCO)CCO
inactive: [2] | [3] | [5] | [6] | [14] | [16] | [18] | [13] | [19]
active: [1] 17.2 µM | [4] 11.1 µM

C#CC(C)(O)CC(C)C (stereo not given)
not listed: [7] | [8] | [9] | [10] | [11] | [15] | [16] | [18]
inactive: all other assays above

OCC(O)c1ccccc1 (stereo not given)
inactive: [1] | [2] | [3] | [4] | [5] | [6] | [14] | [15] | [13] | [17]

OCc1cccc(Oc2ccccc2)c1
inactive: [1] | [2] | [3] | [4] | [5] | [6] | [14] | [13]
active: [12] 74.7 µM

O=C1CCCC=CCCCCCCCCCC1
active: [4] 45.7 µM | [12] 66.8 µM | [13] 10.3 µM
inactive: [1] | [2] | [3] | [5] | [6] | [14]

CCCCCCCCc1ccc(S(=O)(=O)O)cc1
active: [1] 185 µM | [3] 130 µM | [4] 99.5 µM | [12] 23.6 µM
not listed: [7] | [8] | [9] | [10] | [11] | [15]
inactive: all other assays above

COc1cc(CCC(C)=O)ccc1O
inactive: [1] | [2] | [3] | [4] | [5] | [6] | [14] | [18] | [12] | [13]

CC(C)CC(C)CC(O)CC(C)C (stereo not given)
inactive: [1] | [2] | [3] | [5] | [6] | [14] | [18] | [12] | [13] | [19]
active: [4] 100 µM

CCC1CCCCC1
not listed: [7] | [8] | [9] | [10] | [11] | [15] | [17]
inactive: all other assays above

CCOC(=O)CC(C)O (stereo not given)
inactive: [1] | [2] | [3] | [4] | [5] | [6] | [14] | [12] | [13] | [19]

COC(=O)c1ccc([N+](=O)[O-])cc1
inactive: [1] | [2] | [3] | [4] | [5] | [6] | [14] | [15] | [12] | [17]

Cc1c(OCC(F)(F)F)ccnc1CS(=O)c1nc2ccccc2[nH]1 (stereo not given)
active: [4] 49.1 µM | [12] 23.7 µM
inactive: [1] | [2] | [3] | [5] | [6] | [14]

O=c1c(O)c(-c2ccc(O)cc2)oc2cc(O)cc(O)c12
inactive: [1] | [2] | [3] | [5] | [6] | [14] | [13] | [17]
active: [4] 8.93 µM | [12] 9.39 µM

CCCC(=O)OC(C)(C)Cc1ccccc1
active: [4] 145 µM
inactive: [1] | [2] | [3] | [5] | [6] | [14] | [12] | [13]

COC(=O)c1ccc(OC)cc1
inactive: [1] | [2] | [3] | [4] | [5] | [6] | [14] | [12] | [13]

N#Cc1cscn1
inactive: [1] | [2] | [3] | [4] | [5] | [6] | [14] | [13]

CCCCCCCCCC(C)C=O (stereo not given)
active: [4] 100 µM | [14] 27.5 µM | [12] 18.5 µM
inactive: [1] | [2] | [3] | [5] | [6] | [13] | [19]

Source: PubChem BioAssay (EPA / NIEHS)
